Structures are written as SMILES. Calls of active or inactive are those of the source.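 Rule for the calls: active = response changes with concentration, giving a dose-dependent curve as judged by the depositor; inactive = the rest, with no dose-dependent response.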

The assay concerns the target Muscarinic acetylcholine receptor M3 (Rattus norvegicus) (UniProt P08483). Nature of the assay: off-target potentiation of rat M3 ACh response – CHO-K1 cells, calcium fluorescence, ACh EC20, selectivity assay for M4 PAM optimization project, SAR follow-up (AID 623943). To be noted: CHO-K1 rM3, calcium fluorescence, PAM mode with ACh EC20; series mostly up to 30 µM.
With `Cc1nc2sc(C(=O)NCc3cccc(F)c3F)c(N)c2c(C)c1Cl`, the result was inactive.

For the compound `Cc1nc2sc(C(=O)NCc3ccccc3)c(N)c2c(C)c1Cl`, the result was inactive.

Turning to `Cc1nc2sc(C(=O)NCc3ccc4c(c3)OCO4)c(N)c2c(C)c1Cl`, the result was inactive.

For the compound `Cc1nc2sc(C(=O)NCc3ccncc3)c(N)c2c(C)c1Cl`, the outcome was inactive. Then `Cc1nc2sc(C(=O)NC3CC3)c(N)c2c(C)c1Cl`, with “inactive”. In the case of `COc1ccc(C)c2sc(NC(=O)c3ccncc3)nc12`, the outcome was inactive. Take `Cc1nc2sc(C(=O)NCc3nccs3)c(N)c2c(C)c1Cl`: the result was inactive. Then `Cc1nc2sc(C(=O)NCc3ccncn3)c(N)c2c(C)c1Cl`, with “inactive”.

`Cc1nc2sc(C(=O)NCc3cccnc3)c(N)c2c(C)c1Cl`: the outcome was inactive. Under `Cc1nc2sc(C(=O)NCCc3ccncc3)c(N)c2c(C)c1Cl` stands “inactive”.

For the origin of these results see PubChem BioAssay AID623943 (Vanderbilt Specialized Chemistry Center, 2012).
